This passage reports composite z-score and z-score results from PubChem BioAssay.

In assay [1] the test system is XIP peptide (Xip251-270) binding. Put plainly: small-molecule binders of XIP peptide, primary screen, biochemical, small-molecule microarray, fluorescence 635/667 nm, 0.1 µg/mL protein (AID 1182). Conditions: fluorescent protein binding, 635 nm, higher = more signal, called active from +8 up or from −8 down.
In the next assay the test system is XIP peptide (Xip251-270). Put plainly: small-molecule binders of XIP peptide, primary screen, biochemical, small-molecule microarray, fluorescence 635/667 nm, 0.5 µg/mL protein (AID 1183). Conditions: small-molecule microarray binding, fluorescence 635 nm; higher = more signal.
A short description of assay [2]: Plasmodium falciparum growth inhibition, primary screen, strain 3D7, DAPI fluorescence, 100 nL (AID 1184).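 Note: parasites grown inside human red blood cells in medium with human serum.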 The conditions noted are these: P. falciparum 3D7 growth, 3 d, higher = more signal.
In assay [3] the target is Homeobox protein Hox-A13 (Mus musculus) (UniProt Q62424). The assay is described as follows: inhibitors of HoxA13-DNA binding, primary screen, biochemical, fluorescence polarization, labeled oligonucleotide (AID 1185). The conditions noted are these: 15 min, higher = more signal, called active from +8 up or from −8 down.
Chain of Homeobox protein Hox-A13 (Mus musculus) (Q62424 whole entry, looked up): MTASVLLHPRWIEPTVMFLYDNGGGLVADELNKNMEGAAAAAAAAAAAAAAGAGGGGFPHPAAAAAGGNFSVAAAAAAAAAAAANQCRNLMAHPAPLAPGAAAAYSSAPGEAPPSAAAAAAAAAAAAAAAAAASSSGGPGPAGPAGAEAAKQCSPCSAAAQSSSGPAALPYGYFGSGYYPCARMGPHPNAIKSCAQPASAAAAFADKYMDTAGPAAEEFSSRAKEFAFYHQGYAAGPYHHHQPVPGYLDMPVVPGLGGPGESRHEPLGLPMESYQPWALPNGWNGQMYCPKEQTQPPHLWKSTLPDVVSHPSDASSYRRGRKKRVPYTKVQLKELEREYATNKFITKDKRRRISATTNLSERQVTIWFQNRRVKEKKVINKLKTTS
Assay [4] in a line: inhibitors of hydroxyurea-induced Chk1 phosphorylation, primary screen, imaging, HeLa, phospho-Chk1 antibody, percent positive cells (AID 1186). The conditions noted are these: hydroxyurea-induced phospho-Chk1 immunofluorescence imaging, higher = more signal.
A short description of assay [5]: inhibitors of hydroxyurea-induced Chk1 phosphorylation, primary screen, imaging, HeLa, phospho-Chk1 nuclear intensity (AID 1187). The conditions noted are these: hydroxyurea-induced phospho-Chk1 immunofluorescence imaging, higher = more signal.

Molecules are shown by their SMILES. Activity calls are given as the source filed them. Unless noted, the rule behind the calls is not given here.

With `C=C(COC)/C(=C/C[C@@H](OC(C)=O)c1ccc(CO)o1)c1cnc2ccccc2c1`, the composite z-score in assay [1] is 1.12 (inactive); with XIP peptide (Xip251-270) it was 0.797. Moreover, the z-score in assay [2] was -1.35; in assay [3], -4.13 (inactive); in assay [4], -0.154 (inactive); in assay [5], -0.323 (inactive).

In the case of `O=C(NCc1ccccc1)[C@@]1(CCS(=O)(=O)c2ccccc2)N=C(c2ccc(OCCCO)cc2)O[C@H]1c1ccccc1`, the composite z-score is 0.429 (inactive) in assay [1] and 0.565 with XIP peptide (Xip251-270). Also, the z-score is -2.05 in assay [2], -1.15 (inactive) in assay [3], -0.751 (inactive) in assay [4] and -0.64 (inactive) in assay [5].

Take `C=CCOC(=O)[C@H]1[C@@H]2C(=O)O[C@@H](c3ccccc3)[C@@H](c3ccccc3)N2[C@@H](c2ccc(OCCOC(=O)[C@@H]3C[C@@H]4C(=O)N[C@@H](CCCC[N+](C)(C)C)C(=O)N4[C@@H]3c3ccc(O)cc3)cc2)[C@]12C(=O)Nc1ccccc12`: the composite z-score in assay [1] is 0.543 (inactive); with XIP peptide (Xip251-270), 0.637. For the same compound, the z-score was 0.327 in assay [2], 6.39 (inactive) in assay [3], -0.75 (inactive) in assay [4] and -0.282 (inactive) in assay [5].

As for `CC(C)(C)OC(=O)CC[C@]1(C(=O)NCC(O)CO)COC(c2ccc(OCCCO)cc2)=N1` (some centres not stated), the composite z-score in assay [1] is 0.273 (inactive); in the assay with XIP peptide (Xip251-270), 0.151. Further, the z-score in assay [2] was -0.104; in assay [3] it was -3.95 (inactive); in assay [4], 0.505 (inactive); in assay [5] it was 0.437 (inactive).

For `COC(=O)[C@@]1(Cc2ccccc2)[C@H]2c3cc(C(=O)N4CCCC4)n(Cc4cccc5ccccc45)c3C[C@H]2CN1C(=O)c1ccccc1`, the composite z-score in assay [1] was 0.112 (inactive); with XIP peptide (Xip251-270), -0.569. Also, the z-score is -1.35 in assay [2], -3.06 (inactive) in assay [3], 1.05 (inactive) in assay [4] and 0.243 (inactive) in assay [5].

Consider `COc1ccc(CCN2C(=O)[C@@]3(Cc4ccccc42)c2ccccc2C(=O)N(Cc2ccccc2C(F)(F)F)[C@H]3c2ccc(CO)cc2)cc1`, for which the composite z-score was -0.223 (inactive) in assay [1] and 0.146 with XIP peptide (Xip251-270). Besides, the z-score in assay [2] is -1.18; in assay [3], 0.869 (inactive); in assay [4] it was -0.389 (inactive); in assay [5] it was -0.826 (inactive).

Turning to `CN1C2C=C(CCCO)C(C3C(=O)N(C(N)=O)C(=O)C32)C1c1ccc(CN2CCCC2)cc1` (configuration not stated), the composite z-score in assay [1] was 0.276 (inactive); with XIP peptide (Xip251-270), 0.297. Also, the z-score was 0.446 in assay [2], -5.26 (inactive) in assay [3], 0.0965 (inactive) in assay [4] and -0.0741 (inactive) in assay [5].

As to `COCCn1c(C(=O)N2CCCC2)cc2c1C[C@H]1CN(C(=O)c3ccccc3)[C@@](Cc3ccc(F)cc3)(C(=O)OC)[C@@H]21`, the values for the composite z-score (in assay [1]; with XIP peptide (Xip251-270)) were 0.254 (inactive) and 0.794, respectively. The z-score in assay [2] is -1.01; in assay [3], -5.83 (inactive); in assay [4], 0.0536 (inactive); in assay [5], 0.375 (inactive).

In the case of `COC(=O)C=C(CC(O)c1cccc(Cl)c1)OC` (configuration not stated), the composite z-score in assay [1] was 0.633 (inactive); with XIP peptide (Xip251-270) it was 0.744. In addition, the z-score was -0.0951 in assay [2], -1.42 (inactive) in assay [3], -1.22 (inactive) in assay [4] and -1.18 (inactive) in assay [5].

For `CN1C(=O)C2C=CC(C(O)c3cc(C(F)(F)F)cc(C(F)(F)F)c3)N(N3CCCCC3)C2C1=O` (configuration not stated), the composite z-score in assay [1] was 0.11 (inactive); with XIP peptide (Xip251-270), 0.289. For the same compound, the z-score is -0.0782 in assay [2], -4.54 (inactive) in assay [3], -1.22 (inactive) in assay [4] and -1.63 (inactive) in assay [5].

As for `CCOC(=O)[C@H]1CC=C2CC1C(=O)N1CCC[C@@H]1[C@@H]2O[Si](C)(C)C(C)(C)C` (some centres not stated), the composite z-score in assay [1] was -0.473 (inactive); in the assay with XIP peptide (Xip251-270), -0.216. In addition, the z-score was -0.575 in assay [2], -5.97 (inactive) in assay [3], -0.696 (inactive) in assay [4] and -0.559 (inactive) in assay [5].

For the compound `O=C1NCC(=O)N2[C@@H]1C[C@@H](C(=O)O)[C@H]2c1cccc(OCCO)c1`, the values for the composite z-score (in assay [1]; in the assay on XIP peptide (Xip251-270)) were 6.39 (inactive) and 1.02, respectively. Besides, the z-score is 0.0934 in assay [2], -1.39 (inactive) in assay [3], -0.467 (inactive) in assay [4] and -0.367 (inactive) in assay [5].

As to `COc1ccc([Si](C)(C)[C@H]2[C@H](CCO)O[C@@]3(C(=O)N(Cc4ccc(N5C(=O)COc6ccccc65)cc4)c4ccccc43)[C@@H]2C)cc1`, the figures for the composite z-score (in assay [1]; in the assay with XIP peptide (Xip251-270)) were 0.0409 (inactive) and 0.254, respectively. For the same compound, the z-score in assay [2] is -1.95; in assay [3], -0.911 (inactive); in assay [4], -0.661 (inactive); in assay [5], -1.02 (inactive).

As for `COc1ccc(C(O)C2C=CC3C(=O)N(c4ccccc4)C(=O)C3N2Nc2ccccc2F)cc1OCc1ccccc1` (configuration not stated), the composite z-score in assay [1] was 1.26 (inactive); with XIP peptide (Xip251-270), 0.698. Moreover, the z-score in assay [2] was -0.193; in assay [3], -0.0495 (inactive); in assay [4], -0.75 (inactive); in assay [5] it was -1.22 (inactive).

With `C=CCOC(=O)[C@H]1[C@@H]2C(=O)O[C@@H](c3ccccc3)[C@@H](c3ccccc3)N2[C@@H](c2ccc(OCCOC(=O)[C@@H]3C[C@@H]4C(=O)N[C@@H](CCCCN(C)C)C(=O)N4[C@@H]3c3ccc(O)cc3)cc2)[C@]12C(=O)Nc1ccc(I)cc12`, the composite z-score is 1.74 (inactive) in assay [1] and 0.805 in the assay on XIP peptide (Xip251-270). The z-score in assay [2] was -0.174; in assay [3], 6.34 (inactive); in assay [4], 0.936 (inactive); in assay [5] it was 0.679 (inactive).

On to `COc1ccc([Si](C)(C)[C@H]2[C@H](CC(=O)N3CCC[C@H]3CO)O[C@@]3(C(=O)N(Cc4cccc(N5C(=O)c6cccc7cccc5c67)c4)c4ccccc43)[C@@H]2C)cc1`, for which the figures for the composite z-score (in assay [1]; in the assay with XIP peptide (Xip251-270)) were 0.397 (inactive) and 0.674, respectively. Further, the z-score in assay [2] is -1.72; in assay [3], -3.25 (inactive); in assay [4] it was -0.0887 (inactive); in assay [5] it was -0.429 (inactive).

For the compound `O=C1c2ccccc2[C@](Cc2ccccc2I)(C(=O)NC2CC2)[C@H](c2ccc(CO)cc2)N1C1CCCCC1`, the composite z-score in assay [1] is 0.247 (inactive); in the assay on XIP peptide (Xip251-270) it was 0.743. Also, the z-score in assay [2] is -1.77; in assay [3], -3.63 (inactive); in assay [4] it was -0.199 (inactive); in assay [5], -0.0711 (inactive).

In the case of `COCCOC(=O)N1C(=O)[C@@]2(c3cc(C#Cc4ccc(OC)cc4)ccc31)[C@H](C(N)=O)[C@H]1C(=O)O[C@H](c3ccccc3)[C@H](c3ccccc3)N1[C@@H]2c1ccccc1OCCO`, the composite z-score is 1.85 (inactive) in assay [1] and 0.888 with XIP peptide (Xip251-270). Also, the z-score in assay [2] was -2.04; in assay [3] it was -1.77 (inactive); in assay [4], -0.111 (inactive); in assay [5], -0.559 (inactive).

Take `O=C1c2ccccc2[C@@]2(Cc3ccccc3N(CC(F)(F)F)C2=O)[C@H](c2ccc(CO)cc2)N1Cc1ccccc1Cl`: the composite z-score in assay [1] is 0.0764 (inactive); with XIP peptide (Xip251-270), 0.182. For the same compound, the z-score is -0.699 in assay [2], 0.0876 (inactive) in assay [3], -0.19 (inactive) in assay [4] and -0.245 (inactive) in assay [5].

As for `C=CCNC(=O)[C@@H]1[C@H]2C(=O)O[C@H](c3ccccc3)[C@H](c3ccccc3)N2[C@H](c2ccc(OCCO)cc2)[C@@]12C(=O)Nc1ccc(C#CCCO)cc12`, the composite z-score in assay [1] was 0.95 (inactive); in the assay with XIP peptide (Xip251-270) it was 0.77. Besides, the z-score in assay [2] is -1.02; in assay [3], -3.63 (inactive); in assay [4], 0.0523 (inactive); in assay [5] it was 0.205 (inactive).

Consider `COC(=O)[C@@]1(Cc2ccc(F)cc2)[C@H]2c3cc(C(=O)N4CCCC4)n(Cc4cc(C)n(C)n4)c3C[C@H]2CN1C(=O)c1ccccc1`, for which the values for the composite z-score (in assay [1]; with XIP peptide (Xip251-270)) were 1.55 (inactive) and 0.759, respectively. Also, the z-score in assay [2] is -1.58; in assay [3], -3.99 (inactive); in assay [4], 0.611 (inactive); in assay [5] it was 0.53 (inactive).

For `CN(C)C(=O)[C@]1(Cc2ccccc2N=[N+]=[N-])N=C(c2ccc(OCCCO)cc2)O[C@@H]1c1ccccc1`, the composite z-score in assay [1] was 1.03 (inactive); with XIP peptide (Xip251-270), 0.383. The z-score in assay [2] is -2.02; in assay [3], -6.21 (inactive); in assay [4], -0.879 (inactive); in assay [5], -1.26 (inactive).
